Compound activity (PubChem BioAssay)
Rab2A wt mod: changes GTP binding to wildtype dog Rab2A, up or down. P61105. GST-Rab2 wt beads, Bodipy-GTP binding, flow cytometry. GTP binding activity, % at 10 µM. 0.19% of 190,000 active. AID 760;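 active means GTP binding activity at least 20 points away from 100%, either lowered or raised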;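 further: 0% = beads with excess unlabeled GTP and 100% = no-compound control corrected for plate trend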
Rab7 wt GTP bind: alters GTP binding to wildtype dog Rab7; AID 758; GTP binding activity (percent of control), % at 10 µM; 0.055% of 190,000 active; GST-Rab7 beads, fluorescent GTP binding, flow cytometry; actives lie on both sides; untreated = 100%, excess cold GTP = 0%;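 active means fluorescent GTP binding to Rab7 beads changed by at least 20 points from the 100% baseline, either direction, mostly lower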;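 further: median green fluorescence of bound Bodipy-FL-GTP per Rab7 bead population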
Cdc42 wt GTP: changes GTP binding to wildtype human Cdc42; percent activity (GTP binding), % at 10 µM; P60953; 0.2% of 190,000 active; GST-Cdc42 beads, Bodipy-GTP binding, flow cytometry; actives lie on both sides;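 active means percent activity GTP binding at least 20 points away from the 100% baseline, either down as inhibitor or up as activator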;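 further: median bead fluorescence of bound Bodipy-FL-GTP at 100 nM; 0% = excess unlabeled GTP control and 100% = no compound control; below 100% means less GTP binding so inhibitor and above means activator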
Target sequence (P60953 whole entry, looked up): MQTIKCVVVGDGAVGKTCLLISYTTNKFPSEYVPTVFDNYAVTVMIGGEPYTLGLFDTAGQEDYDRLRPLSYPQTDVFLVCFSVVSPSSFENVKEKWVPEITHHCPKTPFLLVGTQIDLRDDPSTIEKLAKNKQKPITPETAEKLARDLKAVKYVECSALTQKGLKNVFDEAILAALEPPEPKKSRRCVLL
Rac1 mut GTP: human Rac1 activated mutant GTP binding change; GST-Rac1 activated beads, fluorescent GTP binding, flow cytometry; actives lie on both sides; 100% means binding = to untreated wells; percent activity (GTP binding), % at 10 µM; P63000; 0.11% of 190,000 active;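 active means GTP binding at least 20 percentage points away from the 100% baseline, in either direction, so actives lie on both sides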
Rac1 wt GTP bind: alters GTP binding to wildtype human Rac1; P63000; GST-Rac1 beads, fluorescent GTP binding, flow cytometry; actives lie on both sides; 0 = cold GTP competed, 100 = untreated; GTP binding activity (% of control), % at 10 µM; 0.27% of 190,000 active; AID 757;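 active means GTP binding activity at least 20 points away from the 100% control level, either lower or higher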
HRas wt GTP bind: modulators of GTP binding to human HRas wildtype. GTP binding activity, % at 10 µM. GST-Ras wt beads, Bodipy-FL-GTP binding, flow cytometry; actives lie on both sides. 0.14% of 190,000 active. AID 759;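 active means GTP binding activity at least 20% away from the 100% baseline, either lowered as inhibitor or raised as activator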;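 further: 0% = unlabeled GTP competition control and 100% = no-compound control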
Target sequence (P01112 whole entry, looked up): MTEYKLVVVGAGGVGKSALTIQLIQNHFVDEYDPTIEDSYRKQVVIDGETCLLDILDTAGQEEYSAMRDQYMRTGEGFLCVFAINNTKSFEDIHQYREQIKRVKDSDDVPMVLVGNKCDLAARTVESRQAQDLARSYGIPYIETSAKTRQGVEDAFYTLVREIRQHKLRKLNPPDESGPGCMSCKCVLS
* marks the source's active call; other numbers are inactive results; [ ] = dose if it differs, or a comment. Sampled rows, rich in hits. Any-hit rate of the full collection: about 0.37%.

CCOc1cc(/C=C/C(=O)OCC(=O)NC2CCS(=O)(=O)C2)ccc1OCc1ccccc1 (stereo not given) was read as Rab2A wt mod 95.0, Rab7 wt GTP bind 99.0, Cdc42 wt GTP 94.0, Rac1 mut GTP 96.0, Rac1 wt GTP bind 95.0 and HRas wt GTP bind 99.0.
Screening COC(=O)c1ccc2nc(Nc3nc4c(F)cc(F)cc4s3)sc2c1 returned Rab2A wt mod 79.0*, Rab7 wt GTP bind 85.0, Cdc42 wt GTP 82.0, Rac1 mut GTP 80.0, Rac1 wt GTP bind 81.0 and HRas wt GTP bind 85.0.
For CCCCCCCCCCCC(=O)c1c(O)cccc1O the results were Rab2A wt mod 81.0, Rab7 wt GTP bind 89.0, Cdc42 wt GTP 79.0*, Rac1 mut GTP 79.0*, Rac1 wt GTP bind 83.0 and HRas wt GTP bind 82.0.
Cc1ccc(C(=O)c2ccccc2C(=O)O)c(O)c1 was read as Rab2A wt mod 99.0, Rab7 wt GTP bind 100.0, Cdc42 wt GTP 102.0, Rac1 mut GTP 98.0, Rac1 wt GTP bind 103.0 and HRas wt GTP bind 101.0.
`Cc1ccc2nc(CSc3nc(C)cc(C)c3C#N)[nH]c2c1` gave Rab2A wt mod 101.0, Rab7 wt GTP bind 102.0, Cdc42 wt GTP 114.0, Rac1 mut GTP 105.0, Rac1 wt GTP bind 122.0*[activator] and HRas wt GTP bind 107.0.
For Cc1ccc(NS(=O)(=O)c2cc(NC(=O)c3ccc4c(c3)NC(=O)CS4)ccc2Cl)c(C)c1 the results were Rab2A wt mod 129.0*[activator], Rab7 wt GTP bind 113.0, Cdc42 wt GTP 113.0, Rac1 mut GTP 102.0, Rac1 wt GTP bind 110.0 and HRas wt GTP bind 116.0.
CCOc1ccccc1C(=O)Nc1cccc(-c2ccc3nncn3n2)c1 was read as Rab2A wt mod 75.0*, Rab7 wt GTP bind 92.0, Cdc42 wt GTP 73.0*, Rac1 mut GTP 88.0, Rac1 wt GTP bind 73.0* and HRas wt GTP bind 78.0*.
For CC(=O)CSc1ncnc2c1cnn2-c1ccccc1 the results were Rab2A wt mod 100.0, Rab7 wt GTP bind 101.0, Cdc42 wt GTP 100.0, Rac1 mut GTP 98.0, Rac1 wt GTP bind 100.0 and HRas wt GTP bind 98.0.
COc1cc(/C=C2/SC(N)=NC2=O)ccc1Oc1ccc([N+](=O)[O-])cc1[N+](=O)[O-] was read as Rab2A wt mod 91.0, Rab7 wt GTP bind 96.0, Cdc42 wt GTP 91.0, Rac1 mut GTP 91.0, Rac1 wt GTP bind 94.0 and HRas wt GTP bind 94.0.
For COCCOC(=O)c1c(C)oc2ccc(OC(=O)c3ccc4c(c3)OCO4)cc12 the results were Rab2A wt mod 76.0*, Rab7 wt GTP bind 79.0*, Cdc42 wt GTP 77.0*, Rac1 mut GTP 73.0*, Rac1 wt GTP bind 75.0* and HRas wt GTP bind 83.0.
`COc1ccc(N=C2NC(=O)/C(=C/c3ccc(O)c(OC)c3)S2)cc1` gave Rab2A wt mod 93.0, Rab7 wt GTP bind 100.0, Cdc42 wt GTP 96.0, Rac1 mut GTP 95.0, Rac1 wt GTP bind 90.0 and HRas wt GTP bind 92.0.
Screening Cc1ccc(-c2cn3cccc(C)c3n2)cc1 returned Rab2A wt mod 118.0, Rab7 wt GTP bind 120.0*[activator], Cdc42 wt GTP 109.0, Rac1 mut GTP 107.0, Rac1 wt GTP bind 108.0 and HRas wt GTP bind 112.0.
For O=C(O)CCC(=O)Nc1ccc(Br)cn1 the results were Rab2A wt mod 96.0, Rab7 wt GTP bind 95.0, Cdc42 wt GTP 99.0, Rac1 mut GTP 95.0, Rac1 wt GTP bind 98.0 and HRas wt GTP bind 99.0.
For Cc1ccc(C(=O)c2ccccc2C(=O)O)cc1C the results were Rab2A wt mod 124.0*[activator], Rab7 wt GTP bind 119.0, Cdc42 wt GTP 135.0*[activator], Rac1 mut GTP 132.0*[activator], Rac1 wt GTP bind 150.0*[activator] and HRas wt GTP bind 123.0*[activator].
Screening CN(NC(=O)CN1C(=O)c2ccccc2C1=O)C1=NS(=O)(=O)c2ccccc21 returned Rab2A wt mod 96.0, Rab7 wt GTP bind 103.0, Cdc42 wt GTP 96.0, Rac1 mut GTP 93.0, Rac1 wt GTP bind 101.0 and HRas wt GTP bind 99.0.
For CNC(=S)N=Nc1c(O)[nH]c2ccccc12 the results were Rab2A wt mod 72.0*, Rab7 wt GTP bind 85.0, Cdc42 wt GTP 80.0, Rac1 mut GTP 84.0, Rac1 wt GTP bind 69.0* and HRas wt GTP bind 79.0*.
Cc1cc(C)n(C(=O)CNC(=O)C2COc3ccccc3O2)n1 (stereo not given) was read as Rab2A wt mod 100.0, Rab7 wt GTP bind 96.0, Cdc42 wt GTP 102.0, Rac1 mut GTP 97.0, Rac1 wt GTP bind 104.0 and HRas wt GTP bind 99.0.
O=C(CCCN1C(=O)/C(=C/c2ccccc2Cl)SC1=S)NNC(=O)c1ccccc1Cl was read as Rab2A wt mod 100.0, Rab7 wt GTP bind 101.0, Cdc42 wt GTP 97.0, Rac1 mut GTP 100.0, Rac1 wt GTP bind 101.0 and HRas wt GTP bind 98.0.
COc1cc(/C=N/Nc2ccc(S(N)(=O)=O)cc2)cc(OC)c1OC was read as Rab2A wt mod 89.0, Rab7 wt GTP bind 98.0, Cdc42 wt GTP 89.0, Rac1 mut GTP 88.0, Rac1 wt GTP bind 79.0* and HRas wt GTP bind 89.0.
Screening O=C(O)CCSc1nc2ccccc2s1 returned Rab2A wt mod 98.0, Rab7 wt GTP bind 95.0, Cdc42 wt GTP 99.0, Rac1 mut GTP 95.0, Rac1 wt GTP bind 100.0 and HRas wt GTP bind 97.0.
Screening COc1cccc(NC(=O)COC(=O)/C=C/c2ccc(Cl)cc2Cl)c1 returned Rab2A wt mod 79.0*, Rab7 wt GTP bind 86.0, Cdc42 wt GTP 79.0*, Rac1 mut GTP 80.0, Rac1 wt GTP bind 77.0* and HRas wt GTP bind 82.0.
Cn1c(NCc2ccccc2)nc2c1c(=O)n(Cc1ccc(Br)cc1)c(=O)n2C was read as Rab2A wt mod 103.0, Rab7 wt GTP bind 102.0, Cdc42 wt GTP 98.0, Rac1 mut GTP 98.0, Rac1 wt GTP bind 100.0 and HRas wt GTP bind 100.0.
For CN(/N=C/c1cccnc1)C1=NS(=O)(=O)c2ccccc21 the results were Rab2A wt mod 70.0*, Rab7 wt GTP bind 84.0, Cdc42 wt GTP 78.0*, Rac1 mut GTP 83.0, Rac1 wt GTP bind 69.0* and HRas wt GTP bind 68.0*.
O=C(Nc1ccc(S(=O)(=O)N2CCCC2)cc1)c1cccs1 was read as Rab2A wt mod 97.0, Rab7 wt GTP bind 103.0, Cdc42 wt GTP 96.0, Rac1 mut GTP 94.0, Rac1 wt GTP bind 98.0 and HRas wt GTP bind 101.0.
Screening O=C(O)CC/C(=C\c1cccc(NC(=O)c2ccccc2Cl)c1)c1nc2ccccc2s1 returned Rab2A wt mod 92.0, Rab7 wt GTP bind 98.0, Cdc42 wt GTP 87.0, Rac1 mut GTP 88.0, Rac1 wt GTP bind 93.0 and HRas wt GTP bind 92.0.
`O=C(NC1CCCC1)C(c1ccccc1)N(Cc1cccnc1)C(=O)Cc1cccs1` (stereo not given) gave Rab2A wt mod 100.0, Rab7 wt GTP bind 100.0, Cdc42 wt GTP 99.0, Rac1 mut GTP 98.0, Rac1 wt GTP bind 100.0 and HRas wt GTP bind 99.0.
